Some test systems named below: HCT-15 colon; HT29 colon; SNB-75 CNS; SNB-19 CNS; U251 CNS; PC-3 prostate; SK-MEL-5 melanoma; UACC-62 melanoma; LOX IMVI melanoma; SK-MEL-28 melanoma; SK-MEL-2 melanoma; EKVX NSCLC; SN12C renal; UO-31 renal; TK-10 renal; ACHN renal; CAKI-1 renal; A498 renal; CCRF-CEM leukemia; MOLT-4 leukemia.
Common to all, as to assay: NCI-60 one-dose screen, 48 h (100 = growth as untreated, 0 = no growth, -100 = all killed)
Common to all, as to conditions: 10 µM unless noted

Compounds without any hit were thinned out: in the full panel of roughly 83,000, 20% have a hit.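 Assay: single dose, 48 h. Readout: percent growth (0 = no net growth; negative = cell death). Active: <10.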 Values without a mark were called inactive. Calls of active or inactive are those of the source.

In the case of `CCOCCNC1=C(Cl)C(=O)c2ccccc2C1=O`, the growth in the test on HCT-15 colon is 95%; in the test with HT29 colon it was 107%; with SNB-75 CNS, 57.9%; with SNB-19 CNS it was 111%; in the test with U251 CNS, 100%; in the test on PC-3 prostate, 92.6%. In addition, the growth in the test with SK-MEL-5 melanoma was 67.2%; with UACC-62 melanoma it was 101%; in the test on LOX IMVI melanoma, 70.6%; in the test with SK-MEL-28 melanoma it was 117%; with SK-MEL-2 melanoma, 92.3%; with EKVX NSCLC, 106%. Further, the growth in the test with SN12C renal is 100%; in the test with UO-31 renal it was 105%; in the test on TK-10 renal it was 125%; with ACHN renal, 110%; in the test on CAKI-1 renal, 115%; in the test with A498 renal, 94.4%. Further, the growth with CCRF-CEM leukemia was 102%; with MOLT-4 leukemia, 89.2%.
Take `c1ccc([P+](c2ccccc2)(c2ccccc2)c2ccc3c4ccc([P+](c5ccccc5)(c5ccccc5)c5ccccc5)c5cccc(c6cccc2c63)c54)cc1`: the growth in the test with HCT-15 colon is 66.2%; in the test with HT29 colon, 8.41% (active); in the test on SNB-75 CNS, 13.5%; in the test on SNB-19 CNS, 12.5%; in the test on U251 CNS it was 14%; with PC-3 prostate, 17.7%. The growth with SK-MEL-5 melanoma was -57.6% (active); with UACC-62 melanoma, 15%; with LOX IMVI melanoma, 3.08% (active); in the test with SK-MEL-28 melanoma, 4.81% (active); in the test with SK-MEL-2 melanoma, 18.6%; in the test on EKVX NSCLC it was 12.8%. Moreover, the growth in the test with SN12C renal was 10.5%; with UO-31 renal it was 39.4%; in the test with TK-10 renal it was 52.2%; in the test with ACHN renal it was 41.3%; in the test with CAKI-1 renal, 40.3%; in the test on A498 renal, -11.3% (active). Also, the growth was 26.5% in the test with CCRF-CEM leukemia and 23.2% in the test with MOLT-4 leukemia.
Consider `O=C1NC2(Nc3ccccc31)C(=O)Nc1c(Cl)cc(Cl)cc12` (stereo not given), for which the growth in the test on HCT-15 colon was 108%; in the test with HT29 colon, 107%; in the test on SNB-75 CNS it was 80%; with SNB-19 CNS it was 104%; with U251 CNS, 104%; with PC-3 prostate, 103%. Also, the growth in the test with SK-MEL-5 melanoma was 99.9%; in the test on UACC-62 melanoma it was 101%; in the test on LOX IMVI melanoma, 95.9%; with SK-MEL-28 melanoma it was 118%; with SK-MEL-2 melanoma, 119%; in the test with EKVX NSCLC, 98.8%. Moreover, the growth in the test on SN12C renal was 106%; in the test with UO-31 renal, 78.5%; with TK-10 renal, 206%; with ACHN renal, 107%; with CAKI-1 renal, 85.1%; in the test with A498 renal, 106%. In addition, the growth with CCRF-CEM leukemia is 103%; in the test on MOLT-4 leukemia it was 93%.
Turning to `CCCC/C(CC)=N\NS(=O)(=O)c1ccc([N+](=O)[O-])cc1`, the growth is 107% in the test on HCT-15 colon; 106% with HT29 colon; 90.4% in the test with SNB-75 CNS; 95.2% with SNB-19 CNS; 88.6% in the test on U251 CNS; 84.5% in the test on PC-3 prostate. Besides, the growth in the test on SK-MEL-5 melanoma was 98.2%; in the test on UACC-62 melanoma, 98.5%; with LOX IMVI melanoma it was 94.2%; in the test on SK-MEL-28 melanoma, 108%; with SK-MEL-2 melanoma, 94.6%; in the test with EKVX NSCLC, 102%. Also, the growth with SN12C renal is 102%; in the test on UO-31 renal, 83.3%; in the test on TK-10 renal it was 93.4%; in the test on ACHN renal it was 104%; in the test with CAKI-1 renal it was 96.9%; in the test with A498 renal, 96.3%. Further, the values for the growth in the test with CCRF-CEM leukemia and in the test on MOLT-4 leukemia were 87.1% and 101%, respectively.
For `COc1ccc(/C=N\Nc2nc(SCCC(C)C)nc(-c3ccc(OC)cc3)c2C#N)cc1`, the growth was 74.6% in the test with HCT-15 colon; 55% in the test with HT29 colon; -19.4% (active) in the test on SNB-75 CNS; 69.5% in the test on SNB-19 CNS; 7.04% (active) with U251 CNS; 72.3% in the test with PC-3 prostate. Also, the growth is 94.3% with SK-MEL-5 melanoma; 79.1% with UACC-62 melanoma; 66% in the test on LOX IMVI melanoma; 104% with SK-MEL-28 melanoma; 103% in the test on SK-MEL-2 melanoma; 44.8% in the test with EKVX NSCLC. Besides, the growth was 32.2% in the test on SN12C renal; -41.4% (active) in the test on UO-31 renal; 11.2% in the test with TK-10 renal; -41.5% (active) in the test on ACHN renal; 17% in the test with CAKI-1 renal; 98.5% in the test on A498 renal. In addition, the growth was 31.4% with CCRF-CEM leukemia and 65.1% in the test on MOLT-4 leukemia.
Consider `Cn1cc(-c2csc(-c3c[nH]c4ccc(Br)cc34)n2)c2ccnc(Cl)c21`, for which the growth is -0.791% (active) with HCT-15 colon; 20.8% in the test with HT29 colon; 85.2% with SNB-75 CNS; 81.7% in the test with SNB-19 CNS; 33.4% in the test on U251 CNS; 50.2% in the test with PC-3 prostate. In addition, the growth in the test on SK-MEL-5 melanoma was 71.7%; in the test with UACC-62 melanoma, 68.8%; in the test with LOX IMVI melanoma, 26.2%; in the test with SK-MEL-28 melanoma, 71.7%; with SK-MEL-2 melanoma, 85.4%; in the test with EKVX NSCLC, 69.1%. Moreover, the growth with SN12C renal was 67.5%; with UO-31 renal, 48.8%; in the test with TK-10 renal, 56.3%; in the test on ACHN renal, 39.2%; with CAKI-1 renal, 66.5%; in the test on A498 renal, 51.6%. For the same molecule, the growth in the test with CCRF-CEM leukemia was 39.5%; in the test with MOLT-4 leukemia, 56.4%.
`N#Cc1nc(-c2ccc(F)cc2)oc1S(=O)(=O)N1CCOCC1`: the growth in the test with HCT-15 colon was -29.9% (active); in the test with HT29 colon, 36.5%; with SNB-75 CNS, 91.2%; in the test on SNB-19 CNS, 95.8%; in the test with U251 CNS, 98.9%; in the test with PC-3 prostate it was 91%. The growth in the test on SK-MEL-5 melanoma was 82.6%; in the test on UACC-62 melanoma, 89.9%; with LOX IMVI melanoma, 8.36% (active); in the test on SK-MEL-28 melanoma, 85.7%; with SK-MEL-2 melanoma, 83.6%; in the test on EKVX NSCLC, 96.2%. Besides, the growth is 82.1% with SN12C renal; 82% in the test with UO-31 renal; -80.9% (active) with TK-10 renal; -99.9% (active) in the test on ACHN renal; 78.5% in the test on CAKI-1 renal; 128% in the test with A498 renal. The figures for the growth with CCRF-CEM leukemia and with MOLT-4 leukemia were 3.08% (active) and -5.27% (active), respectively.
For `COc1cc(C2CC(c3ccc(Nc4nc(Nc5ccc(Cl)cc5)nc(Nc5ccc(Cl)cc5)n4)cc3)=NN2C(C)=O)cc(OC)c1OC` (stereo not given), the growth in the test on HCT-15 colon was 88.9%; in the test on HT29 colon, 97.2%; in the test on SNB-75 CNS, 106%; in the test with SNB-19 CNS it was 102%; with U251 CNS, 93.6%; in the test on PC-3 prostate, 89.9%. The growth in the test with SK-MEL-5 melanoma is 81.3%; in the test on UACC-62 melanoma it was 90.1%; in the test on LOX IMVI melanoma, 105%; in the test with SK-MEL-28 melanoma, 119%; with SK-MEL-2 melanoma it was 80.4%; with EKVX NSCLC, 94%. For the same molecule, the growth in the test on SN12C renal is 102%; in the test with UO-31 renal, 84.8%; in the test on TK-10 renal, 118%; with ACHN renal, 96.7%; with CAKI-1 renal it was 90.4%; with A498 renal, 113%. In addition, the growth was 101% with CCRF-CEM leukemia and 79% in the test with MOLT-4 leukemia.

The values above are taken from PubChem BioAssay (NCI).
